Source: PubChem BioAssay (Tox21)
Where “and” joins values, the source holds several entries; their conditions need not be identical. Equal entries are not always repeated. Inconclusive results are not listed. Entries that show only a call come without a potency. Values without a mark were called inactive. Calls of active or inactive are those of the source. Unless noted, calls follow the shape of the dose curve; as a rule, active = well fitted curve in the direction sought with a large enough effect in the repeat runs; inconclusive = weak or mixed curves; inactive = no such curve, though single readings can be large; an effect the other way counts as inactive or inconclusive.

Key:
[1] = qHTS assay to identify small molecule agonists of the RXR signaling pathway - cell viability counter screen (AID 1159529); conditions: RXR-alpha-bla HEK293T viability, CellTiter-Glo, 16 h; series mostly up to 76.8 µM; also: nearly all actives have a fitted effect of over 50% in size; also: potency is read from the fitted curve at half-maximal effect;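 as to activity change, negative = cytotoxicity: HEK 293T cells carrying an RXR-alpha UAS beta-lactamase reporter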
How it was run: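 HEK 293T RXRa-bla cells, 2% CS-FBS; 5 h settle; cpd 16 h 37 C, 5% CO2; CellTiter-Glo 30 min RT, luminescence. Tetraoctyl ammonium bromide as positive control.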

[2] = qHTS assay to identify small molecule antagonists of the retinoid acid receptor (RAR) signaling pathway - cell viability counter screen (AID 1159551); conditions: C3RL4 cells viability, ATP luminescence (CellTiter-Glo), 6 h; series mostly up to 92.4 µM; also: nearly all actives have a fitted effect of over 35% in size; also: potency is read from the fitted curve at half-maximal effect
How it was run: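 Cytotoxicity counter screen in C3RL4 cells: 6 h compound exposure with 1 uM retinol (final), viability from cellular ATP by luminescence.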

[3] = qHTS assay to identify small molecule antagonists of the retinoic acid receptor (RAR) signaling pathway (AID 1159552; also: nearly all actives have a fitted effect of over 50% in size); conditions: C3RL4 RARE luciferase reporter, retinol-stimulated, 6 h; series mostly up to 92.4 µM
How it was run: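 Cells of the C3RL4 line were seeded, incubated overnight, then dosed with compounds in DMSO followed immediately by retinol (1 uM final). Six hours later luciferase detection reagent went in; signal was measured after 30 min at RT.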

[4] = qHTS assay to identify small molecule agonists of the retinoic acid receptor (RAR) signaling pathway (AID 1159553); conditions: C3RL4 RARE luciferase reporter, agonist, 6 h; series mostly up to 73.3 µM; also: potency is read from the fitted curve at half-maximal effect
How it was run: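 Agonist activity was scored in C3RL4 cells bearing a retinoic acid response element luciferase construct. Cells were treated with compounds for 6 hr at 37 C, and luciferase signal was measured as luminescence.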

[5] = qHTS assay to identify small molecule antagonists of the estrogen related receptor signaling pathway with the pleiotropic PPARgamma coactivator (PGC) cell viability counter screen (AID 1224822;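 also: viability read after 17.5 h compound exposure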); conditions: ERR/PGC reporter cell line viability counter screen; series mostly up to 46.1 µM
How it was run: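 Seed PGC/ERR cells (2,000/well); incubate 6 h at 37 C/5% CO2; pin-transfer compounds in DMSO; incubate 17.5 h at 37 C; add CellTiter-Fluor; after 30 min read fluorescence.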

[6] = qHTS assay to identify small molecule antagonists of the estrogen related receptor (ERR) signaling pathway from Tox21 library - cell viability counter screen (AID 1224834); conditions: ERR reporter cells viability, CellTiter-Fluor, 17.5 h; series mostly up to 92.4 µM; also: nearly all actives have a fitted effect of over 30% in size; also: potency is read from the fitted curve at half-maximal effect
How it was run: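 Cytotoxicity of test substances is gauged in the same ERR cells used for the antagonist screen, after 17.5 h of compound treatment at 37 C, by CellTiter-Fluor fluorescence measured after 30 min.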

[7] = qHTS assay to identify small molecule antagonists of the estrogen related receptor (ERR) signaling pathway (AID 1224819;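 also: luminescence from an ERR-driven luciferase reporter measured with One-Glo reagent; nearly all actives have a fitted effect of over 50% in size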); conditions: ERR reporter cell line, luciferase inhibition; series mostly up to 46.1 µM
How it was run: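 Compounds dissolved in DMSO were pin-transferred onto ERR cells that had been plated 6 h earlier, and cells were then incubated 18 h at 37 C; signal was luciferase luminescence via One-Glo.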

[8] = qHTS assay to identify small molecule agonists of the estrogen related receptor (ERR) signaling pathway (AID 1224820); conditions: ERR reporter cell line, luciferase agonist mode; series mostly up to 46.1 µM
How it was run: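 Quantitative HTS of the LOPAC library used NTP ERR reporter cells treated 18 h at 37 C. Signal is luminescence after One-Glo addition and a 30 min room-temperature incubation.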

[9] = test system: estrogen-related receptor alpha (ERRalpha) with PGC-1alpha coactivator, human; experiment: qHTS assay to identify small molecule antagonists of the estrogen related receptor signaling pathway with the pleiotropic PPARgamma coactivator (PGC) (AID 1224821; calls by dose curve;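 also: lower luminescence signal means antagonism of PGC/ERR signalling; nearly all actives have a fitted effect of over 50% in size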); conditions: ERR/PGC reporter cell line, luciferase, antagonist mode; series mostly up to 46.1 µM
How it was run: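 Quantitative HTS for antagonism: PGC/ERR cells received compounds after 6 h attachment and were incubated 18 h at 37 C, with luminescence (One-Glo) as the endpoint.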

[10] = qHTS assay to identify small molecule agonists of the estrogen related receptor signaling pathway with the pleiotropic PPARgamma coactivator (PGC) (AID 1224823); conditions: ERR/PGC reporter cell line, luciferase agonist mode; series mostly up to 46.1 µM
How it was run: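 Cell-based luciferase assay in the NTP-supplied PGC/ERR line, 2,000 cells/well; 18 h compound exposure at 37 C, luminescence after One-Glo.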

NCCCCCC(=O)O
Potency [1]: inactive | Potency [2]: inactive | Potency [3]: inactive | Potency [4]: inactive | Potency [5]: inactive | Potency [6]: inactive

COc1cc(C(=S)N2CCOCC2)ccc1O
Potency [1]: inactive | Potency [2]: inactive | Potency [3]: inactive | Potency [4]: inactive | Potency [6]: inactive

CC(=O)OCC1=C(C(=O)O)N2C(=O)[C@@H](NC(=O)Cc3cccs3)[C@H]2SC1
Potency [1]: inactive | Potency [2]: inactive | Potency [3]: inactive | Potency [4]: inactive | Potency [5]: inactive | Potency [6]: inactive

CO[Si](OC)(OC)c1ccccc1
Potency [1]: inactive | Potency [2]: inactive | Potency [3]: inactive | Potency [4]: inactive

CCCNC(C)C(=O)Nc1ccccc1C (centres undefined)
Potency [1]: inactive | Potency [2]: inactive | Potency [3]: inactive | Potency [4]: inactive | Potency [5]: inactive | Potency [6]: inactive

NC(Cc1ccc(Cl)cc1)C(=O)O (centres undefined)
activity change, negative = cytotoxicity [1]: 5.89% [at 0.29 µM] | activity change, negative = cytotoxicity [2]: 2.93% [at 0.349 µM] | activity, negative = inhibition [3]: 4.68% [at 0.349 µM] | activation [4]: 0.724% [at 0.756 µM] | Potency [7]: inactive | outcome [8]: inactive | Potency [9]: inactive | Potency [5]: inactive | outcome [10]: inactive | viability change, negative = cytotoxic [6]: -4.51% [at 0.349 µM]

CCc1cc(C(C)(C)C)c(O)c(C(C)(C)C)c1
Potency [1]: inactive | Potency [2]: inactive | Potency [3]: inactive | Potency [4]: inactive | Potency [6]: inactive

CC(=O)CC(=O)Nc1ccc2[nH]c(=O)[nH]c2c1
Potency [1]: inactive | Potency [2]: inactive | Potency [3]: inactive | Potency [4]: inactive | Potency [6]: inactive

CC(C)(O)CCC(C)(C)O
Potency [1]: inactive | Potency [2]: inactive | Potency [3]: inactive | Potency [4]: inactive

CC(C)(C)NCC(O)c1cc(O)cc(O)c1 (centres undefined)
Potency [1]: inactive | Potency [2]: inactive | Potency [3]: inactive | Potency [4]: inactive | Potency [5]: inactive

Cc1ccc(S(=O)(=O)Oc2ccc(N=Nc3ccc(-c4ccc(N=Nc5c(O)ccc6cc(S(=O)(=O)O)cc(S(=O)(=O)O)c56)c(C)c4)cc3C)cc2)cc1
Potency [1]: inactive | Potency [2]: 24.4 µM (active) and 20 µM (active) | Potency [3]: inactive | Potency [4]: inactive | Potency [6]: 19.4 µM (active) and 17.8 µM (active)

CC(COc1ccccc1)N(CCCl)Cc1ccccc1 (centres undefined)
Potency [1]: inactive | Potency [2]: inactive

O=C(O)CP(=O)(O)O
Potency [1]: inactive | Potency [2]: inactive | Potency [3]: inactive | Potency [4]: inactive | Potency [5]: inactive | Potency [6]: inactive

CC(=O)C1=C(C)[C@@H]2C[C@@]3(C1)[C@H](C)CC[C@H]3C2(C)C
Potency [1]: inactive | Potency [2]: inactive

CC(N)=O
Potency [1]: inactive | Potency [2]: inactive | Potency [3]: inactive | Potency [4]: inactive | Potency [5]: inactive | Potency [6]: inactive

CC(C)(c1ccccc1)c1ccc(Nc2ccc(C(C)(C)c3ccccc3)cc2)cc1
Potency [1]: inactive | Potency [2]: inactive | Potency [3]: inactive | Potency [4]: inactive | Potency [6]: inactive

CC(C(O)c1ccc(O)cc1)N1CCC(Cc2ccccc2)CC1 (centres undefined)
Potency [1]: inactive | Potency [2]: inactive | Potency [3]: inactive | Potency [4]: inactive | outcome [8]: inactive | outcome [10]: inactive | Potency [6]: inactive

Cc1scc2c1N(C(=O)CN1CCN(C)CC1)c1ccccc1NC2=O
Potency [1]: inactive | Potency [2]: inactive | Potency [3]: inactive | Potency [4]: inactive | Potency [5]: inactive

NC(N)=NC(=O)Cc1c(Cl)cccc1Cl
Potency [1]: inactive | Potency [2]: inactive | Potency [3]: inactive | Potency [4]: inactive | Potency [7]: inactive | outcome [8]: inactive | Potency [9]: inactive | Potency [5]: inactive | outcome [10]: inactive | Potency [6]: inactive

C=C(C)C(=O)O
Potency [1]: inactive | Potency [2]: inactive

CC1COc2c(N3CCN(C)CC3)c(F)cc3c(=O)c(C(=O)O)cn1c23 (centres undefined)
Potency [1]: inactive | Potency [2]: inactive | Potency [3]: inactive | Potency [4]: inactive | Potency [5]: inactive

CCCCCC(=O)O[C@]1(C(C)=O)CC[C@H]2[C@@H]3CCC4=CC(=O)CC[C@]4(C)[C@H]3CC[C@@]21C
Potency [1]: 19.4 µM (active) and 23.9 µM (active) | Potency [2]: inactive

COC(=O)c1cccc(C(=O)OC)c1
Potency [1]: inactive | Potency [2]: inactive | Potency [3]: inactive | Potency [4]: inactive

NNCCc1ccccc1
Potency [1]: inactive | Potency [2]: inactive | Potency [3]: inactive | Potency [4]: 1.37 µM (active) and 9.44 µM (active) | Potency [5]: inactive | Potency [6]: inactive

CC(C)C(=O)c1c(C(C)C)nn2ccccc12
Potency [1]: inactive | Potency [2]: inactive | Potency [3]: inactive | Potency [4]: inactive | Potency [7]: inactive | outcome [8]: inactive | Potency [9]: inactive | Potency [5]: inactive | outcome [10]: inactive | Potency [6]: inactive

O
Potency [1]: inactive | Potency [2]: inactive

c1cnc2cc3c(cc2n1)C1CNCC3C1
Potency [1]: inactive | Potency [2]: inactive | Potency [3]: inactive | Potency [4]: inactive | Potency [7]: inactive | outcome [8]: inactive | Potency [9]: inactive | Potency [5]: inactive | outcome [10]: inactive | Potency [6]: inactive

CCN(CC)C(=O)Nc1ccc(OCC(O)CNC(C)(C)C)c(C(C)=O)c1 (centres undefined)
Potency [1]: inactive | Potency [2]: inactive | Potency [3]: inactive | Potency [4]: inactive | Potency [6]: inactive

CCCC(=O)c1ccccc1
Potency [1]: inactive | Potency [2]: inactive | Potency [3]: inactive | Potency [4]: inactive

CCN1CCCC1CNC(=O)c1cc(S(=O)(=O)CC)c(N)cc1OC (centres undefined)
Potency [1]: inactive | Potency [2]: inactive | Potency [3]: inactive | Potency [4]: inactive | Potency [7]: inactive | outcome [8]: inactive | Potency [9]: inactive | Potency [5]: inactive | outcome [10]: inactive | Potency [6]: inactive
